# TRAIL sens C8 – caspase-8 TRAIL sensitization | inhibition (viability loss, TRAIL sensitization), % at 10 µM | NB7+C8 cells + TRAIL, ATPlite viability luminescence | 360,000 tested, 1% active;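 active means compounds causing at least 50% loss of cell viability in the single-dose screen, relative to plate controls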
# SENP7 block – SENP7 protease inhibition; inhibition, % at 5 µM; AID 434973; 330,000 tested, 1.5% active; Q9BQF6; recombinant SENP7, Z-RLRGG-aminoluciferin luminescence, 40 min;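 active means inhibition above about 50% at the single test dose, limit read from the data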
# SENP8 block-1 – blocks human SENP8 cleavage of Nedd8 substrate | Q96LD8 | recombinant SENP8, Nedd8 substrate fluorescence | inhibition, % at 20 µM | 360,000 tested, 0.64% active | AID 602440; in the data active means inhibition mostly above about 40%, no sharp cut-off; inactive means mostly below about 27%
# SENP8 block-2 – blocks the human protease SENP8; Q96LD8; purified SENP8, Z-RLRGG-aminoluciferin cleavage, luminescence; inhibition, % at 10 µM; 330,000 tested, 1.2% active; AID 2540; in the data active means inhibition above about 50%
# PPC-1+TRAIL kill – PPC-1 cancer cell killing with TRAIL present; PPC-1 cells + TRAIL, ATPLite viability luminescence; cell killing (% activity), % at 4 µM or 5 µM; 220,000 tested, 0.41% active; AID 1443;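 active means cell killing above 50% in the first pass at 4 µM, then a duplicate retest at 5 µM averaging 50% or more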
# SENP6 inh – SENP6 protease inhibition; Q9GZR1; Recombinant SENP6 catalytic domain, aminoluciferin luminescence; inhibition, % at 10 µM; 330,000 tested, 1.8% active;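 active means inhibition above about 50% at the single tested dose, limit read from the data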
# Target sequence (Q9GZR1 628-1112 limits assumed): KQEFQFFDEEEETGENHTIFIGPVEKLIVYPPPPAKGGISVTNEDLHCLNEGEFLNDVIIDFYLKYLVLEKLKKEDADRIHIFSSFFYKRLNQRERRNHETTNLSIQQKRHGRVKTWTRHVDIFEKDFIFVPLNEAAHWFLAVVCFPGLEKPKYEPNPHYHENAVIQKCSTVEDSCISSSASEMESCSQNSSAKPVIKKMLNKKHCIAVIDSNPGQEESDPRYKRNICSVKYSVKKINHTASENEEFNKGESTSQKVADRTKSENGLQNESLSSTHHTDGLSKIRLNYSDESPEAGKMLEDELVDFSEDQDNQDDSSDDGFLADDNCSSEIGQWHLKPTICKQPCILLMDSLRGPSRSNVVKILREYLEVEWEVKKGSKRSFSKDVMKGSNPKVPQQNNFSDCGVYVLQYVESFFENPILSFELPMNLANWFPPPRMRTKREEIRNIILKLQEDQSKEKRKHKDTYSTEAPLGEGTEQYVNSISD
# PPC1 cytotox – kills PPC-1 cells; shares compounds with PPC-1+TRAIL kill; PPC-1 viability, ATPlite luminescence, overnight; cytotoxicity, % at 5 µM; 1,200 tested, 50% active; AID 1447;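 active means reconfirmed compounds whose average cytotoxicity reaches 50% or more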
# SENP8 confirm – human SENP8 inhibition, confirmed; shares compounds with SENP7 block; Recombinant SENP8, Z-RLRGG-aminoluciferin luminescence, 60 min; inhibition, % at 12.5 µM; 6,200 tested, 40% active; AID 488912;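 active means mean inhibition across replicates above about 50%, limit read from the data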
# SENP6 confirm – human SENP6 inhibition, confirmed; recombinant SENP6, Z-RLRGG-aminoluciferin luminescence; 6,200 tested, 58% active; inhibition, % at 12.5 µM; AID 488915; shares compounds with SENP7 block
# SENP7 confirm – confirmation of human SENP7 protease inhibitors; shares compounds with SENP7 block; recombinant SENP7, Z-RLRGG-aminoluciferin luminescence, 40 min; inhibition, % at 12.5 µM; 6,200 tested, 69% active
# Casp3 select – caspase-3 inhibition (SENP selectivity assay); shares compounds with SENP7 block; purified caspase-3, Z-DEVD-aminoluciferin luminescence, 60 min; inhibition, % at 12.5 µM; 6,200 tested, 60% active;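 active means mean inhibition above about 50%, limit read from the data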
# SENP luc ctr – counter-screen for SENP inhibitors: luminescence interference | Pre-incubated SENP8/Z-RLRGG-aminoluciferin, luciferase luminescence interference | shares compounds with SENP7 block | AID 488919 | inhibition, % at 12.5 µM | 6,200 tested, 39% active;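 active means mean inhibition above about 50% when retested at one dose, limit read from the data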
# Numbers stand for hits; n = inactive; x = not tested or not shown. An excerpt weighted towards active compounds, which were near 3% of everything screened.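 How the source made its calls, unless noted: active means mean inhibition above about 50% in the one-dose retest (limit read from the data); inactive means the rest.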
SMILES,TRAIL sens C8,SENP7 block,SENP8 block-1,SENP8 block-2,PPC-1+TRAIL kill,SENP6 inh,PPC1 cytotox,SENP8 confirm,SENP6 confirm,SENP7 confirm,Casp3 select,SENP luc ctr
O=C(O)c1cc(NC(=O)c2ccc3c(c2)C(=O)N(Cc2cccnc2)C3=O)cc(C(=O)O)c1,n,n,n,n,x,n,x,x,x,x,x,x
Brc1ccc(-c2nnc(-c3cccc(Br)c3)o2)cc1,n,n,n,n,n,n,x,x,x,x,x,x
O=C(COC(=O)C1CC1)Nc1ccc(Cl)cn1,n,n,n,n,x,n,x,x,x,x,x,x
CC1=NN(c2ccc(C)cc2)C(=O)/C1=C/c1ccc(-c2cc([N+](=O)[O-])ccc2O)o1,n,n,n,n,x,n,x,x,x,x,x,x
Cc1ccc(NC(=O)N2CCc3ccccc32)cc1C,66,92,n,82,55,90,59,91,91,99,88,81
Cc1ccc(NC(=O)N2CCc3ccccc32)cc1,63,94,n,89,67,86,65,91,94,101,94,94
CCc1nn2cc(-c3ccccc3)nc2s1,71,96,n,89,58,94,57,n,94,101,95,84
COc1ccc2nc(SCC(C)=O)c(C#N)cc2c1,n,60,n,61,n,69,n,n,72,92,72,52
O=C(Nc1ccc2nc(-c3ccccc3)[nH]c2c1)c1ccco1,n,n,n,n,n,n,x,x,x,x,x,x
Cc1ccc(N=C/C(C(=O)C(F)(F)F)=C(\O)c2cccs2)cc1,61,96,n,n,n,n,n,n,n,n,n,56
COc1ccc(S(=O)(=O)N(C)CC(=O)NCc2ccco2)cc1OC,n,n,n,n,x,n,x,x,x,x,x,x
O=c1c(Cl)c(N2CCCCC2)cnn1-c1nc2ccccc2[nH]1,87,97,n,89,92,97,92,96,96,102,98,n
CCn1cc(CCCC(=O)NCc2ccc(OC)cc2)c2ccccc21,n,n,n,n,x,n,x,x,x,x,x,x
Cc1ccc(C(=O)Nc2ccc3nccnc3c2)cc1,76,73,n,51,74,67,74,56,55,87,83,n
CC1(C)C2(C#N)C(=O)NC(=O)C12C#N (centres undefined),n,x,n,x,x,x,x,x,x,x,x,x
Nc1nn2cc(-c3ccccc3)nc2c2ccccc12,56,69,n,56,n,n,51,78,76,91,73,74
CCCCNC(=O)CCC(=O)Nc1ccc2nc(N3CCC(C)CC3)cc(C)c2c1,n,n,n,n,n,n,n,x,x,x,x,x
O=C(/C=C/c1ccc(F)cc1)NC(Cc1c[nH]c2ccccc12)C(=O)O (centres undefined),n,n,n,n,n,n,x,x,x,x,x,x
CSc1ccccc1C(=O)Nc1nc2ccccc2[nH]1,n,n,n,n,n,n,x,x,x,x,x,x
COc1ccc(CN(C)C(=O)[C@H]2O[C@@H](n3ccc(N)nc3=O)[C@H](O)[C@@H]2O)cc1OC,n,x,n,x,x,x,x,x,x,x,x,x
CN(C)c1ccc(-c2nc3ccccc3c(=O)[nH]2)cc1,93,95,n,88,88,98,88,n,95,100,89,n
c1c2c(cc3sc(N4CCOCC4)nc13)OCCO2,78,94,n,89,63,94,60,89,93,100,96,57
CN(C(=O)c1cc(-c2cccs2)nn1-c1ccccc1)C1CCS(=O)(=O)C1 (centres undefined),n,x,n,x,x,x,x,x,x,x,x,x
CC(CNC(=O)C(C)(C)C)NC(=O)C(C)(C)C (centres undefined),n,n,n,n,n,n,x,x,x,x,x,x
Cc1ccc(N/C=C/C(=O)c2cccs2)cc1C,78,83,n,85,71,88,71,91,92,100,84,85
SMILES,TRAIL sens C8,SENP7 block,SENP8 block-1,SENP8 block-2,PPC-1+TRAIL kill,SENP6 inh,PPC1 cytotox,SENP8 confirm,SENP6 confirm,SENP7 confirm,Casp3 select,SENP luc ctr
O=C(Nc1ccc2c(c1)OCCO2)c1ccc2nccnc2c1,68,n,n,n,n,53,n,50,n,82,80,60
CCNC(=O)OCCC12CC3CC(CC(C3)C1)C2,n,x,n,x,n,x,x,x,x,x,x,x
CCOC(=O)c1cccc(NC(=O)Nc2ccc(OCC)cc2)c1,n,n,n,n,n,n,x,x,x,x,x,x
CCCCOc1ccc(/C=N/NC(=S)Nc2cc(C)ccc2C)cc1,n,n,n,n,n,n,x,x,x,x,x,x
Cc1ccc(C(=O)Nc2ccc3c(c2)CCC3)cc1,79,91,n,81,52,88,53,88,89,98,87,86
O=C(/C=C/c1ccc(Br)cc1)NC(=O)c1ccccc1O,63,64,n,78,62,87,62,n,55,79,n,n
CSCCNC(=O)C1(C)CCN1C(=O)c1ccc(C(C)(C)C)cc1 (centres undefined),n,x,n,x,x,x,x,x,x,x,x,x
Clc1ccc(-n2ncc3c(N4CCCCCC4)ncnc32)cc1,84,91,n,86,63,94,68,n,53,72,57,n
CSc1ccc(/C=C/C(=O)NC(=O)c2ccccc2O)cc1,52,n,n,79,60,93,62,n,n,n,n,n
O=C(/C=C/c1ccc2c(c1)OCO2)Nc1cccnc1,70,85,n,77,60,84,57,n,80,97,89,76
Cc1nc2nc(C)c(NS(=O)(=O)c3ccc(C4CCCCC4)cc3)c(=O)n2[nH]1,n,n,n,n,x,n,x,x,x,x,x,x
Cc1[nH]c2ccccc2c1C(=O)C(=O)Nc1ccc2c(c1)OCCO2,n,n,n,n,x,n,x,x,x,x,x,x
Cc1ccccc1NC(=O)c1cnc2ccccn2c1=O,68,74,n,n,59,58,61,55,61,52,75,n
Cc1ccc(-c2nc(-c3ccccc3)no2)c(Cl)c1,87,100,n,97,81,98,77,96,99,102,97,83
Nc1[nH]n(-c2ccccc2)c(=O)c1N=Nc1ccc2c(c1)OCCO2,55,93,n,84,n,73,n,n,94,99,83,n

# Source: PubChem BioAssay
